According to PubChem BioAssay (NCI):
Compounds without any hit were thinned out: in the full panel of roughly 79,000, 15% have a hit. Rule as the data show it: active = growth inhibition above about 70%; inactive = the rest.

Key:
[1] = NCI Yeast Anticancer Drug Screen. Data for the rad50 strain (AID 155);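 also: 0% = growth of vehicle-only cultures of the same strain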; conditions: S. cerevisiae rad50 strain growth inhibition; at 50.0 µM; stronger effect = higher value
Method in brief: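 Genetically altered yeast (DNA repair pathway); compound treatment; growth inhibition vs vehicle ctrl.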

[2] = NCI Yeast Anticancer Drug Screen. Data for the mec2-1 strain (AID 157); conditions: S. cerevisiae mec2-1 strain, at 50.0 µM, stronger effect = higher value
Method in brief: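 Each compound was tested on mec2-1 yeast, a strain altered in DNA damage repair or cell cycle control. Growth inhibition is reported relative to vehicle.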

[3] = NCI Yeast Anticancer Drug Screen. Data for the sgs1 mgt1 strain (AID 161);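 also: 0% = growth of cultures given vehicle only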; conditions: S. cerevisiae sgs1 mgt1 strain, at 50.0 µM, stronger effect = higher value
Method in brief: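 Read-out: growth inhibition vs vehicle controls. Cells: mutant yeast strain deficient in DNA damage repair.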

[4] = NCI Yeast Anticancer Drug Screen. Data for the cln2 rad14 strain (AID 165);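 also: 0% = growth equal to vehicle treated cultures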; conditions: S. cerevisiae cln2 rad14 strain, at 50.0 µM, stronger effect = higher value
Method in brief: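 Test compounds were added to cln2 rad14 yeast cultures; inhibition of growth was then determined by comparison with vehicle treatment.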

[5] = NCI Yeast Anticancer Drug Screen. Data for the bub3 strain (AID 167); conditions: S. cerevisiae bub3 mutant strain, at 50.0 µM, stronger effect = higher value
Method in brief: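 Yeast carrying a defined mutation is treated with each compound, and growth is compared with that of vehicle-exposed cells to give inhibition.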

[6] = NCI Yeast Anticancer Drug Screen. Data for the mlh1 rad18 strain (AID 175); conditions: S. cerevisiae mlh1 rad18 strain growth inhibition; at 50.0 µM; stronger effect = higher value
Method in brief: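 Inhibition values reflect reduced growth of mutant yeast versus vehicle-treated controls following compound exposure; the mutations affect DNA damage repair.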

Measured: growth inhibition

O=[N+]([O-])c1ccc2nc(-c3ccccn3)c(-c3ccccn3)nc2c1
inactive: [1] 43.9% | [2] 18.4% | [3] 42.6% | [4] 18.1% | [5] 47.5% | [6] 41%

CN1C(c2ccncc2)=NCC12CCCCC2
inactive: [1] 17.2% | [2] 7.35% | [3] 3.6% | [4] 1.05% | [5] 13.2% | [6] -1.5%

COC1(c2ccccc2)N=C(c2ccc([N+](=O)[O-])cc2)OC1(C)C (configuration not stated)
inactive: [1] 4% | [2] 1.7% | [3] 6.1% | [4] 38% | [5] -4.85% | [6] -4.8%

Nc1ncnc2nc(-c3ccc(C(=O)c4cccc([N+](=O)[O-])c4)cc3)[nH]c12
inactive: [1] 1.85% | [2] 6.35% | [3] -7.5% | [4] -5.4% | [5] 14.6% | [6] -13.2%

COc1ccccc1NC(=S)N1CCC(CCCC2CCN(C(=S)Nc3ccccc3OC)CC2)CC1
inactive: [1] -30.3% | [2] -22.9% | [3] -9.75% | [4] -11.8% | [5] -20.9% | [6] -13.2%

COc1ccc(C(C2=C(O)CC(C)OC2=O)C2=C(O)CC(C)OC2=O)cc1 (configuration not stated)
inactive: [1] -15.1% | [2] -5.4% | [3] -12.6% | [4] -14.2% | [5] -19.1% | [6] -10%

O=C(c1ccccc1)C1(c2ccccc2)C(C(=O)c2ccccc2)(c2ccccc2)S1(=O)=O (configuration not stated)
inactive: [1] -19.8% | [2] -13.5% | [3] -8.05% | [4] -38.8% | [5] -6.6% | [6] -15.3%

CCCNC(=O)Nc1ccc2c(c1)Cc1cc([N+](=O)[O-])ccc1-2
inactive: [1] -12.2% | [2] 2.5% | [3] -4.3% | [4] -42% | [5] 6.75% | [6] -14.3%

OCC1CCN(CCOCc2ccccc2)C1 (configuration not stated)
inactive: [1] 9.25% | [2] -0.4% | [3] -2.3% | [4] -32.5% | [5] -7.05% | [6] 7.6%

O=C1OC(c2ccc3c(c2)CCCC3)=C/C1=C/c1ccc2c(c1)OCO2
inactive: [1] -13.4% | [2] 4% | [3] 14.1% | [4] -25.1% | [5] 2.9% | [6] -15.9%

Cc1cnc2nc(C)c(C)nc2n1
inactive: [1] 12.3% | [2] 1.55% | [3] 2.35% | [4] -0.95% | [5] -0.85% | [6] 4.95%

CCCCCCC(C(=O)OCC)(C(=O)OCC)c1ccccc1
inactive: [1] -10.8% | [2] -16.1% | [3] 1.15% | [4] -31.1% | [5] 37.9% | [6] -6.2%

CCCC(C)C(=O)OC(C)CC(C)C (configuration not stated)
inactive: [1] 31% | [2] 15.9% | [3] 21.9% | [4] -0.75% | [5] 20.9% | [6] 15.6%

CCOC(=O)c1cnc2[nH]ccn2c1=O
inactive: [1] -26.9% | [2] -43.3% | [3] -4.45% | [4] 10.3% | [5] -6.55% | [6] -8.75%

c1csc(NC(Nc2nccs2)C23CC4CC(CC(C4)C2)C3)n1
inactive: [1] 28.1% | [2] 12.7% | [3] -1.4% | [4] 20.6% | [5] 1.1% | [6] 7.45%

Brc1cnc2nc(Cc3ccccc3)[nH]c2c1
inactive: [1] 5.05% | [2] 7.7% | [3] 17.3% | [4] -52.3% | [5] 27% | [6] 2.9%

CCN(CC)CC(C(=O)Nc1c(C)cccc1C)/C(C)=N\NC(=O)C[N+](C)(C)C (configuration not stated)
inactive: [1] 19.4% | [2] 4.85% | [3] -26.6% | [4] -21.8% | [5] -0.7% | [6] -1.9%

CCN(CC)Cc1cc(Nc2ncnc3sc(C)c(C)c23)ccc1O
inactive: [1] 9.05% | [2] 9.95% | [3] 1.3% | [4] -13.2% | [5] -10.3% | [6] -15.7%

CC1=CC(C)(C)NC(=S)N1CCO
inactive: [1] 1.95% | [2] -18.6% | [3] 25.3% | [4] 13.4% | [5] 1.15% | [6] 32.3%

CSc1nc2c(N)nc(N)nc2nc1C
inactive: [1] 5.9% | [2] 0.2% | [3] 0.75% | [4] -31.6% | [5] -16.7% | [6] 11.5%

CS(=O)(=O)OCC1CCCCCCCCCCC12SCCCS2 (configuration not stated)
inactive: [1] -30.9% | [2] -22.7% | [3] -3.25% | [4] 20.4% | [5] -23.6% | [6] -45.9%

NC(C(=O)O)C(SCc1ccccc1)c1cccc(O)c1 (configuration not stated)
inactive: [1] -3.2% | [2] 14.3% | [3] 18.7% | [4] -26.4% | [5] -1.3% | [6] -0.7%

Cc1c(C)c(CSC#N)c(C)c(C)c1CSC#N
inactive: [1] 53.8% | [2] -13.6% | [3] -10.1% | [4] -1.9% | [5] 8.2% | [6] 8.55%

CCCCCCCCCCCCCCCCCC#N
inactive: [1] 36.7% | [2] 20.6% | [3] -2.9% | [4] -52.1% | [5] 5.5% | [6] 39.9%

O=C(OCc1ccccc1)/C(c1ccccc1)=[N+]1/C(=S)Nc2ccc([N+](=O)[O-])cc21
inactive: [1] 3% | [2] -5% | [3] 1.6% | [4] 3.8% | [5] 13.9% | [6] 7.9%

O=[N+]([O-])c1cc(F)cc(I)c1
inactive: [1] -3.15% | [2] -38.6% | [3] 2.15% | [4] 15.8% | [5] 4.25% | [6] -5%

O=C(O)CN1CCSc2ccccc2CN(CC(=O)O)CCSc2ccccc2C1
inactive: [1] 4.5% | [2] 3.1% | [3] -2.6% | [4] -32% | [5] 12.7% | [6] -8%

O=C(O)c1ccc([N+](=O)[O-])cc1OCc1ccccc1
inactive: [1] 13.4% | [2] -5.1% | [3] 12.9% | [4] -39% | [5] -3.4% | [6] 3.95%

CSc1nc(C)cc(=O)n1C1OC(COC(C)=O)C(OC(C)=O)C(OC(C)=O)C1OC(C)=O (configuration not stated)
inactive: [1] 20.6% | [2] -13.6% | [3] -7.35% | [4] 16.6% | [5] -30.6% | [6] 32.5%

COC(=O)C(=O)c1c(C(=O)OC)nc2nnc(N)n2c1-c1ccc(OC)cc1
inactive: [1] -13.4% | [2] 0.6% | [3] -0.5% | [4] -26.5% | [5] 8.2% | [6] -14.9%

C1=Nc2ccccc2/C1=C/c1c[nH]c2ccccc12
inactive: [1] 11.2% | [2] -10.1% | [3] 5.2% | [4] 17.9% | [5] 1.05% | [6] 17.9%

O=[N+]([O-])C(C(Cl)=C(Cl)Cl)=C(N1CCCCC1)N1CCCCC1
inactive: [1] -48.2% | [2] -19.5% | [3] -13.1% | [4] -22.1% | [5] -19.4% | [6] -13.9%

Cc1ccc(CCS(=O)(=O)N=[N+]=[N-])cc1
inactive: [1] 1.45% | [2] -11.8% | [3] -8.95% | [4] -53.8% | [5] -20% | [6] -3.4%

CC(C)(C)C1CCC2c3c([nH]c4ccccc34)C3C(=O)N(c4ccc(Br)cc4)C(=O)C3C2C1 (configuration not stated)
inactive: [1] 12.8% | [2] 11.8% | [3] 8.05% | [4] -35.6% | [5] 13.8% | [6] 6.15%

Cc1ccc(S(=O)(=O)N2CCCCC2)cc1
inactive: [1] -11.8% | [2] -3.35% | [3] 38.3% | [4] -26.1% | [5] -6.75% | [6] -20.5%

CCC1(COC(NC(=O)c2ccccc2)(C(F)(F)F)C(F)(F)F)COC1
inactive: [1] -14.2% | [2] -1.9% | [3] -32.2% | [4] 14.1% | [5] -24.2% | [6] 7.05%

COC(=O)C1=CO[C@@H](C)[C@@H]2CN3CCc4c([nH]c5ccc(OC)cc45)[C@@H]3C[C@H]12
inactive: [1] 8.9% | [2] -19.9% | [3] -24.9% | [4] -18.6% | [5] -2.9% | [6] -16.4%
